Results published in PubChem BioAssay (NCATS).
Results filed as inconclusive are left out. Active and inactive are the calls of the source. Calls come from the whole dose curve; as a rule, active = well fitted inhibition curve with a large enough effect; inconclusive = small, poorly fitted or top-dose-only effect; inactive = flat fitted curve, though single readings scatter.
Potency is the fitted concentration of half-maximal effect.

Each compound was assayed on CP268 (assay: qHTS profiling for inhibitors of Plasmodium falciparum proliferation (AID 504749; note: nearly all actives have a fitted effect of over 60% in size;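 for activity, negative = inhibition: 0% = DMSO vehicle and full inhibition = artemisinin control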)). Conditions: P. falciparum in erythrocytes, SYBR Green DNA, 72 h; series mostly up to 28.7 µM; activity, negative = inhibition: at the top concentration.
Method in brief: (§1)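 SYBR Green fluorescence (ex 485 nm, em 535 nm) reports parasite DNA after 72 h compound exposure of infected red cells at 0.3% parasitemia, 2.5% hematocrit; signal normalized to 0.29 uM artemisinin and vehicle wells.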
In the case of C[C@H](N)Cc1ccccc1, the “activity, negative = inhibition” value is reported as -4.09% (inactive).
In the case of C[C@]12C=CC(=O)C=C1CC[C@@H]1C2CC[C@]2(C)OC(=O)CCC12 (stereo partly specified), the “activity, negative = inhibition” value is reported as 1.11% (inactive).
With OCC(O)[C@H]1O[C@@H]2O[C@H](C(Cl)(Cl)Cl)O[C@@H]2[C@H]1O (stereo partly specified) the “activity, negative = inhibition” value was -0.959% (inactive).
In the case of CC1(C)[C@@H](C=C(Cl)Cl)[C@@H]1C(=O)OCc1c(F)c(F)cc(F)c1F, the “activity, negative = inhibition” value is reported as -0.391% (inactive).
In the case of CC1(C)S[C@@H]2[C@H](N)C(=O)N2C1C(=O)O (stereo partly specified), the “activity, negative = inhibition” value is reported as -1.09% [at 12.8 µM] (inactive).
With C=C1Nc2ccccc2C(=O)N1c1ccccc1C the “activity, negative = inhibition” value was 0.37% (inactive).
In the case of CC1OC(O[C@H]2C[C@@H](O)[C@]3(CO)[C@@H]4C(CC[C@]3(O)C2)[C@@]2(O)CC[C@H](C3=CC(=O)OC3)[C@@]2(C)C[C@H]4O)C(O)C(O)C1O (stereo partly specified), the “activity, negative = inhibition” value is reported as -3.47% (inactive).
In the case of O=[N+]([O-])OC1CO[C@H]2C(O[N+](=O)[O-])COC12 (stereo partly specified), the “activity, negative = inhibition” value is reported as -12.4% (inactive).
With CCOC(=O)/C=C(C)/C=C/CC(C)CCCC(C)C (stereo unspecified) the “activity, negative = inhibition” value was 1.44% (inactive).
For [S]=[Sb][S][Sb]=[S], the “activity, negative = inhibition” value was 6.48% (inactive).
With CN1C2CCC1C(C(=O)O)C(OC(=O)c1ccccc1)C2 (stereo unspecified) the “activity, negative = inhibition” value was -2.84% (inactive).
In the case of C[C@@H]1CC[C@H]2[C@@H](C)C(=O)O[C@@H]3OC4(C)CC[C@@H]1C32OO4 (stereo partly specified), the Potency is reported as 0.0135 µM (active).
In the case of Cc1ccc2c(c1)[C@@H]1CN(C)CC[C@H]1N2, the “activity, negative = inhibition” value is reported as -5.04% (inactive).
Nc1nc(O)c(-c2ccccc2)o1 was tested, and the “activity, negative = inhibition” value was 2.9% (inactive).
In the case of C=CC[N+]1(C)CCC23c4c5ccc(O)c4O[C@H]2C(=O)CC[C@@]3(O)C1C5 (stereo partly specified), the “activity, negative = inhibition” value is reported as 2.97% (inactive).
OC[C@@H](O)[C@H]1O[C@@H]2OC(C(Cl)(Cl)Cl)O[C@H]2[C@H]1O (stereo partly specified) was tested, and the “activity, negative = inhibition” value was -3.18% (inactive).
In the case of CCCCCCC(=O)O[C@H]1CC[C@H]2[C@@H]3CCC4CC(=O)C=C(C)[C@]4(C)[C@H]3CC[C@]12C (stereo partly specified), the “activity, negative = inhibition” value is reported as -2.35% (inactive).
In the case of Cc1cc(C)cc(C(=O)OC2CC3CCC(C2)N3C)c1 (stereo unspecified), the “activity, negative = inhibition” value is reported as -1.5% (inactive).
In the case of CCCN1CCCC2Cc3nc(N)ncc3CC21 (stereo unspecified), the “activity, negative = inhibition” value is reported as -1.29% (inactive).
In the case of COc1ccc2c3c1O[C@H]1[C@@H](O)C=C[C@H]4C(C2)NCCC341 (stereo partly specified), the “activity, negative = inhibition” value is reported as -3.74% (inactive).
CCCCCC(O)C1C(=O)OC(C)C(O)\C=C/C=C\C=C/C=C\C=C(\C)C(O)C(O)C(O)CC(O)CC(O)CC(O)CC(O)CC1O (stereo unspecified) was tested, and the “activity, negative = inhibition” value was -1.13% (inactive).
In the case of CCCCCc1cc(O)c2c(c1)OC(C)(C)C1CC=C(C)CC21 (stereo unspecified), the Potency is reported as 6.01 µM (active).

The compounds below were run on CP269 in the same assay as above. Conditions: P. falciparum in erythrocytes, SYBR Green DNA, 72 h; series mostly up to 28.7 µM; activity, negative = inhibition: at the top concentration.
Method in brief: as §1
C[C@H](N)Cc1ccccc1 was tested, and the “activity, negative = inhibition” value was 6.85% (inactive).
With C[C@]12C=CC(=O)C=C1CC[C@@H]1C2CC[C@]2(C)OC(=O)CCC12 (stereo partly specified) the “activity, negative = inhibition” value was 0.565% (inactive).
For OCC(O)[C@H]1O[C@@H]2O[C@H](C(Cl)(Cl)Cl)O[C@@H]2[C@H]1O (stereo partly specified), the “activity, negative = inhibition” value was 6.61% (inactive).
CC1(C)[C@@H](C=C(Cl)Cl)[C@@H]1C(=O)OCc1c(F)c(F)cc(F)c1F was tested, and the “activity, negative = inhibition” value was 0.552% (inactive).
For CC1(C)S[C@@H]2[C@H](N)C(=O)N2C1C(=O)O (stereo partly specified), the “activity, negative = inhibition” value was 5.7% [at 12.8 µM] (inactive).
In the case of C=C1Nc2ccccc2C(=O)N1c1ccccc1C, the “activity, negative = inhibition” value is reported as 0.122% (inactive).
For CC1OC(O[C@H]2C[C@@H](O)[C@]3(CO)[C@@H]4C(CC[C@]3(O)C2)[C@@]2(O)CC[C@H](C3=CC(=O)OC3)[C@@]2(C)C[C@H]4O)C(O)C(O)C1O (stereo partly specified), the “activity, negative = inhibition” value was 0.248% (inactive).
In the case of O=[N+]([O-])OC1CO[C@H]2C(O[N+](=O)[O-])COC12 (stereo partly specified), the “activity, negative = inhibition” value is reported as 0.987% (inactive).
For CCOC(=O)/C=C(C)/C=C/CC(C)CCCC(C)C (stereo unspecified), the “activity, negative = inhibition” value was 2.48% (inactive).
For [S]=[Sb][S][Sb]=[S], the “activity, negative = inhibition” value was 8.81% (inactive).
With CN1C2CCC1C(C(=O)O)C(OC(=O)c1ccccc1)C2 (stereo unspecified) the “activity, negative = inhibition” value was 6.93% (inactive).
With C[C@@H]1CC[C@H]2[C@@H](C)C(=O)O[C@@H]3OC4(C)CC[C@@H]1C32OO4 (stereo partly specified) the Potency was 0.0107 µM (active).
With Cc1ccc2c(c1)[C@@H]1CN(C)CC[C@H]1N2 the “activity, negative = inhibition” value was 0.997% (inactive).
Nc1nc(O)c(-c2ccccc2)o1 was tested, and the “activity, negative = inhibition” value was -8.36% (inactive).
With C=CC[N+]1(C)CCC23c4c5ccc(O)c4O[C@H]2C(=O)CC[C@@]3(O)C1C5 (stereo partly specified) the “activity, negative = inhibition” value was 3.45% (inactive).
With OC[C@@H](O)[C@H]1O[C@@H]2OC(C(Cl)(Cl)Cl)O[C@H]2[C@H]1O (stereo partly specified) the “activity, negative = inhibition” value was 2.24% (inactive).
In the case of CCCCCCC(=O)O[C@H]1CC[C@H]2[C@@H]3CCC4CC(=O)C=C(C)[C@]4(C)[C@H]3CC[C@]12C (stereo partly specified), the “activity, negative = inhibition” value is reported as -6.11% (inactive).
In the case of Cc1cc(C)cc(C(=O)OC2CC3CCC(C2)N3C)c1 (stereo unspecified), the “activity, negative = inhibition” value is reported as -3.54% (inactive).
In the case of CCCN1CCCC2Cc3nc(N)ncc3CC21 (stereo unspecified), the “activity, negative = inhibition” value is reported as -4.04% (inactive).
COc1ccc2c3c1O[C@H]1[C@@H](O)C=C[C@H]4C(C2)NCCC341 (stereo partly specified) was tested, and the “activity, negative = inhibition” value was -7.16% (inactive).
In the case of CCCCCC(O)C1C(=O)OC(C)C(O)\C=C/C=C\C=C/C=C\C=C(\C)C(O)C(O)C(O)CC(O)CC(O)CC(O)CC(O)CC1O (stereo unspecified), the “activity, negative = inhibition” value is reported as 1.23% (inactive).
For CCCCCc1cc(O)c2c(c1)OC(C)(C)C1CC=C(C)CC21 (stereo unspecified), the Potency was 4.78 µM (active).

Each compound was assayed on CP286 in the same assay as above. Conditions: P. falciparum in erythrocytes, SYBR Green DNA, 72 h; series mostly up to 28.7 µM; activity, negative = inhibition: at the top concentration.
Method in brief: as §1
For C[C@H](N)Cc1ccccc1, the “activity, negative = inhibition” value was 1.26% (inactive).
With C[C@]12C=CC(=O)C=C1CC[C@@H]1C2CC[C@]2(C)OC(=O)CCC12 (stereo partly specified) the “activity, negative = inhibition” value was -0.669% (inactive).
For OCC(O)[C@H]1O[C@@H]2O[C@H](C(Cl)(Cl)Cl)O[C@@H]2[C@H]1O (stereo partly specified), the “activity, negative = inhibition” value was -3.86% (inactive).
With CC1(C)[C@@H](C=C(Cl)Cl)[C@@H]1C(=O)OCc1c(F)c(F)cc(F)c1F the “activity, negative = inhibition” value was -3.6% (inactive).
With CC1(C)S[C@@H]2[C@H](N)C(=O)N2C1C(=O)O (stereo partly specified) the “activity, negative = inhibition” value was 1.56% [at 12.8 µM] (inactive).
With C=C1Nc2ccccc2C(=O)N1c1ccccc1C the “activity, negative = inhibition” value was 1.2% (inactive).
In the case of CC1OC(O[C@H]2C[C@@H](O)[C@]3(CO)[C@@H]4C(CC[C@]3(O)C2)[C@@]2(O)CC[C@H](C3=CC(=O)OC3)[C@@]2(C)C[C@H]4O)C(O)C(O)C1O (stereo partly specified), the “activity, negative = inhibition” value is reported as -0.415% (inactive).
For O=[N+]([O-])OC1CO[C@H]2C(O[N+](=O)[O-])COC12 (stereo partly specified), the “activity, negative = inhibition” value was 0.207% (inactive).
CCOC(=O)/C=C(C)/C=C/CC(C)CCCC(C)C (stereo unspecified) was tested, and the “activity, negative = inhibition” value was 5.1e-05% (inactive).
[S]=[Sb][S][Sb]=[S] was tested, and the “activity, negative = inhibition” value was -0.605% (inactive).
In the case of CN1C2CCC1C(C(=O)O)C(OC(=O)c1ccccc1)C2 (stereo unspecified), the “activity, negative = inhibition” value is reported as -3.29% (inactive).
In the case of C[C@@H]1CC[C@H]2[C@@H](C)C(=O)O[C@@H]3OC4(C)CC[C@@H]1C32OO4 (stereo partly specified), the Potency is reported as 0.0071 µM (active).
For Cc1ccc2c(c1)[C@@H]1CN(C)CC[C@H]1N2, the “activity, negative = inhibition” value was -3.96% (inactive).
For Nc1nc(O)c(-c2ccccc2)o1, the “activity, negative = inhibition” value was -0.16% (inactive).
C=CC[N+]1(C)CCC23c4c5ccc(O)c4O[C@H]2C(=O)CC[C@@]3(O)C1C5 (stereo partly specified) was tested, and the “activity, negative = inhibition” value was 0.127% (inactive).
For OC[C@@H](O)[C@H]1O[C@@H]2OC(C(Cl)(Cl)Cl)O[C@H]2[C@H]1O (stereo partly specified), the “activity, negative = inhibition” value was 0.958% (inactive).
CCCCCCC(=O)O[C@H]1CC[C@H]2[C@@H]3CCC4CC(=O)C=C(C)[C@]4(C)[C@H]3CC[C@]12C (stereo partly specified) was tested, and the Potency was 11.2 µM (active).
In the case of Cc1cc(C)cc(C(=O)OC2CC3CCC(C2)N3C)c1 (stereo unspecified), the “activity, negative = inhibition” value is reported as -8.99% (inactive).
CCCN1CCCC2Cc3nc(N)ncc3CC21 (stereo unspecified) was tested, and the “activity, negative = inhibition” value was 1.79% (inactive).
For COc1ccc2c3c1O[C@H]1[C@@H](O)C=C[C@H]4C(C2)NCCC341 (stereo partly specified), the “activity, negative = inhibition” value was 0.113% (inactive).
In the case of CCCCCC(O)C1C(=O)OC(C)C(O)\C=C/C=C\C=C/C=C\C=C(\C)C(O)C(O)C(O)CC(O)CC(O)CC(O)CC(O)CC1O (stereo unspecified), the “activity, negative = inhibition” value is reported as 0.391% (inactive).
For CCCCCc1cc(O)c2c(c1)OC(C)(C)C1CC=C(C)CC21 (stereo unspecified), the Potency was 5.62 µM (active).
